Data from PubChem BioAssay AID2701 (National Center for Advancing Translational Sciences (NCATS), 2010).
This is one part of the list. Inconclusive results are not listed. Activity calls are given as the source filed them. Calls come from the whole dose curve; as a rule, active = well fitted inhibition curve with a large enough effect; inconclusive = small, poorly fitted or top-dose-only effect, or another doubt; inactive = no such curve, though single readings can be large or run the other way.
Potency is the fitted concentration of half-maximal effect.

These molecules were tested against 4'-phosphopantetheinyl transferase ffp (Bacillus subtilis) (UniProt Q9F4F7) (assay: Confirmation qHTS Assay for Inhibitors of Bacillus subtilis Sfp phosphopantetheinyl transferase (PPTase)). Settings: Sfp PPTase enzymatic assay, qHTS titration; series mostly up to 114 µM.
4'-phosphopantetheinyl transferase ffp (Bacillus subtilis), sequence (Q9F4F7 whole entry, looked up): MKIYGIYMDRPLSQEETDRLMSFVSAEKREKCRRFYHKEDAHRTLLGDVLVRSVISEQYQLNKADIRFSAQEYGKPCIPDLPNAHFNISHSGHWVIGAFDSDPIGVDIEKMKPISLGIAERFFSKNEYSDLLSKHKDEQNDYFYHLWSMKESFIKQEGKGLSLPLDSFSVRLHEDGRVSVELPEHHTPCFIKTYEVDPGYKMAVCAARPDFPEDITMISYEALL
From the text: The covalent attachment of a phosphopantetheinyl (4'-PP) arm to a variety of synthases and other proteins is a key posttranslational protein modification. The 4'-PP is installed on the proteins post-translationally from coenzyme A (CoA) on a conserved serine residue by action of phosphopantetheinyl transferase (PPTase) enzymes. Phosphopantetheinylation is essential for synthase activity, and removal of the PPTase gene precludes natural product synthesis in microorganisms, or in the case of fatty acid biosynthesis, renders the organism unviable. PPTase enzymes belong to a distinct structural superfamily. Within bacteria, these enzymes are grouped into two classes based upon primary structure, the AcpS-Type and Sfp-Type PPTases.
Sfp-type PPTases, corresponding to an activator of surfactin production in Bacillus subtilis, are responsible for modifying type I polyketide and nonribosomal peptide synthases of prokaryotes. Sfp-type PPTases are responsible for the activation of a variety of pathogen-associated virulence factors. Among these compounds are toxins such as mycolactone from Mycobacterium ulcerans, siderophores such as vibriobactin from Vibrio cholerae or mycobactin from Mycobacterium tuberculosis, as well as the mycolic acids which form the waxy cell wall of Mycobacteria. The biosyntheses of these natural products are considered attractive targets for drug design.
In search of small molecule Sfp-PPTase inhibitors, a fluorescence quenching assay was developed for detection of Bacillus subtilis Sfp-PPTase enzymatic activity in a miniaturized high-throughput format. The consensus ybbr acceptor peptide […] was N-terminally labeled with Black Hole Quencher-2 (BHQ-2) and used in combination with rhodamine-labeled coenzyme A as a co-substrate.
Inhibition of Sfp-PPTase was detected by recording the fluorescence intensity change over a 30-minute reaction period at a 525 nm excitation and 598 nm emission. Reagents were supplied by Michael Burkart and Timothy Foley, University of California at San Diego.
Assay Submitter: Michael Burkart, University of California, San Diego
Screening Center PI: Austin, C.P.
Screening Center: NIH Chemical Genomics Center [NCGC]
Assay Buffer: 50 mM Hepes-Na pH 7.6, 10 mM MgCl2, 0.01% Nonidet P-40, and 0.01% BSA.
3 uL of Sfp-PPTase enzyme (final concentration 15 nM) and 1 uL of substrate mixture (final concentration for rhodamine-CoA and BHQ-2-YbbR 5 uM and 12.5 uM, respectively) dispensed in columns 1, 2, 5 - 48. Columns 1 and 2 used to generate neutral control (uninhibited reaction)
Three uL of reagents, consisting of buffer (in columns 3 and 4 as negative control) and Sfp-PPTase (in columns 1, 2, 5 - 48) were dispensed into 1,536-well Greiner black solid bottom plate. Compounds (23 nL) were transferred via Kalypsys pintool equipped with 1,536-pin array. The plate was incubated for 15 min at room temperature, followed by the addition of 1 uL substrate to start the reaction. The plate was then centrifuged at 1000 rpm for 15 seconds, and the fluorescence intensity recorded on a ViewLux High-throughput CCD imager (Perkin-Elmer) using standard BODIPY optics (525 nm excitation and 598 nm emission). The plate was then incubated for 30 minutes, and a second read on the ViewLux was performed. The fluorescence intensity difference over the 30-minute period was used to calculate the respective reaction rate for each well.
For `OCCN1CCN(C(=S)c2ccc(-c3ccccc3)cc2)CC1`, the Potency was 14.8 µM (active). In the case of `FC(F)(F)C1CCCN(c2nsc3ccccc23)C1` (configuration not stated), the Potency is reported as 2.1 µM (active). With `Cc1ccc(NC(=O)c2c(NC(=O)CCC(=O)O)sc3c2CCCCC3)cc1` the Potency was 14.8 µM (active). In the case of `COc1ccc(OCc2nnc3n2N=C(c2ccccc2)C(CC(=O)O)S3)cc1` (configuration not stated), the Potency is reported as 2.35 µM (active). In the case of `Cc1nn2c(c1-c1ccccc1)N=C(c1ccco1)CC2c1ccccc1` (configuration not stated), the Potency is reported as 37.3 µM (active). With `CC(C)(C)c1nnc(NC(=O)C2c3ccccc3Oc3ccccc32)s1` the Potency was 4.69 µM (active). With `Cc1ccc(/C=C(\C#N)C(=O)Nc2cccc3ncccc23)o1` the Potency was 26.4 µM (active). For `O=c1[nH]c2ccccc2n2c(-c3ccccc3)nnc12`, the Potency was 2.1 µM (active). In the case of `CCCOC(=O)Nc1sc2c(c1C(=O)OCC)CCC2`, the Potency is reported as 29.6 µM (active). With `NC(=O)c1c(NC(=O)CSc2nnc(-c3ccco3)n2N)sc2c1CCCC2` the Potency was 14.8 µM (active). With `CCC(c1nnnn1Cc1ccco1)N(Cc1cc2cc(OC)ccc2[nH]c1=O)C1CCCCC1` (configuration not stated) the Potency was 9.37 µM (active). With `c1ccc(-c2nc(NCc3ccco3)c3ccccc3n2)cc1` the Potency was “inactive”.
